15 compounds from PubChem BioAssay AID1861 (The Scripps Research Institute Molecular Screening Center, 2009) can be followed below.

As usually defined, the inhibition is the drop in the measured response relative to a control, in per cent.

About 3,100 (1.1%) of roughly 290,000 compounds were called active. The sample as a whole holds a higher share of actives than the screen did. A number with no mark means an inactive call. Cut-off read from the data, not from the text of the source: active = inhibition above about 16% (passing the limit was not always enough); inactive = the rest.

This assay deals with Neuropeptides B/W receptor type 1 (Homo sapiens) (UniProt P48145). The assay is described as follows: blockers of human neuropeptide B/W receptor 1 – cell-based, fluorescence, single concentration, primary screen (AID 1861).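 Note: cells stimulated with the agonist NPW; 0% = agonist with vehicle and 100% = vehicle without agonist.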 As to conditions: GPR7-expressing cells, fluorescence antagonist assay; at 4.4 µM; active compounds read high.
Chain of Neuropeptides B/W receptor type 1 (Homo sapiens) (P48145 whole entry, looked up): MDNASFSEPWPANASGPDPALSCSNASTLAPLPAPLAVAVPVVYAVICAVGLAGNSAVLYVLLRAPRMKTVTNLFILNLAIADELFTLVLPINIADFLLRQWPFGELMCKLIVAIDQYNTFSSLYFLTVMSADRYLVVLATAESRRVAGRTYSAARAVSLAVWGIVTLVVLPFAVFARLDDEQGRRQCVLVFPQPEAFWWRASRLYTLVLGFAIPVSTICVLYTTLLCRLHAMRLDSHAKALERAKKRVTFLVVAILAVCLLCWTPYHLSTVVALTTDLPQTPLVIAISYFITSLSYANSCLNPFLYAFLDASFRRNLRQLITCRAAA
On to `CCOC(=O)C1(Cc2ccc(Cl)cc2)CCN(C(C)CCn2cccn2)CC1` (stereo not given), for which the inhibition is 37.6% (active).

In the case of `CCOC(=O)C1(CCc2ccccc2)CCN(Cc2ccco2)CC1`, the inhibition is -1.12%.

Take `Cc1ccnc(-n2c(C)cc(/C=C3\C(=O)NC(=S)N(C)C3=O)c2C)c1`: the inhibition is -2.63%.

As for `Cc1c(Oc2cc(NN3CCCCC3)c([N+](=O)[O-])cc2[N+](=O)[O-])cccc1[N+](=O)[O-]`, the inhibition is -6.67%.

For the compound `CCOc1ccc(-c2cc(C)[n+](CCN(CC)CC)c(-c3ccc(OCC)cc3)c2)cc1`, the inhibition was 24.6% (active).

As to `COC(=O)N(c1ccc(OC)cc1)P1(=S)OCCC(C)O1` (stereo not given), the inhibition is -1.86%.

On to `CSc1ccc(C(=O)C2CCCN(Cc3ccn[nH]3)C2)cc1` (stereo not given), for which the inhibition is 5.68%.

Take `CCC(C)n1c(O)c(/C=N/Nc2nc3c(c(=O)n(C)c(=O)n3C)n2C)c(=O)[nH]c1=S` (stereo not given): the inhibition is -8.09%.

Turning to `COc1cc2nc(N3CCN(C(=O)[C@@H]4CCCO4)CC3)nc(N)c2cc1OC`, the inhibition is -11.2%.

Consider `COc1ccc(Br)cc1CNCCc1cccc(Cl)c1`, for which the inhibition was 35.6% (active).

As for `COc1ccc(CNCCc2ccc3c(c2)OCO3)c(OC)c1OC`, the inhibition is 18.9%.

Consider `CCN1CCN(Cc2cc(OC)c3c(c2)OCO3)CC1`, for which the inhibition was -5.46%.

As to `CN1CCC(OC(=O)c2cccc(F)c2)CC1`, the inhibition was 1.33%.

Consider `COc1ccc(CNCCc2c[nH]c3ccccc23)cc1OC`, for which the inhibition was 3.96%.

`CCCCCCN=C(CC)c1c(O)n(CCCC)c(=O)[nH]c1=O`: the inhibition was -13.1%.
